Source: PubChem BioAssay (NCI)
“And” between values parts separate entries of the source, which are not always exact repeats. Equal entries are not always repeated. About 83,000 compounds went through this panel and 20% of them were active in at least one assay; those are over-represented in the sample as a whole.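 Method: cells in 96-well plates; compound added at one concentration; 48 h incubation; percent growth measured; values under 10 scored active.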 The source made the active and inactive calls.

How the values were obtained:
Test in all cases: NCI-60 one-dose screen, 48 h (100 = growth as untreated, 0 = no growth, -100 = all killed)
Details in all cases: 10 µM unless noted
[1] = test system: HCT-15 colon
[2] = test system: HT29 colon
[3] = test system: SNB-75 CNS
[4] = test system: SNB-19 CNS
[5] = test system: U251 CNS
[6] = test system: SK-MEL-5 melanoma
[7] = test system: LOX IMVI melanoma
[8] = test system: SK-MEL-28 melanoma
[9] = test system: SK-MEL-2 melanoma
[10] = test system: EKVX NSCLC
[11] = test system: SN12C renal
[12] = test system: UO-31 renal
[13] = test system: TK-10 renal
[14] = test system: ACHN renal
[15] = test system: CAKI-1 renal
[16] = test system: A498 renal
[17] = test system: CCRF-CEM leukemia
[18] = test system: MOLT-4 leukemia
[19] = test system: UACC-62 melanoma
[20] = test system: PC-3 prostate

Compound | growth [1] | growth [2] | growth [3] | growth [4] | growth [5] | growth [6] | growth [7] | growth [8] | growth [9] | growth [10] | growth [11] | growth [12] | growth [13] | growth [14] | growth [15] | growth [16] | growth [17] | growth [18] | growth [19] | growth [20]
COc1ccc2c(c1)oc1c(C)c3c(c(C)c12)C(=O)N(Nc1ccccc1)C3=O | 105% (inactive) | 106% (inactive) | 94.5% (inactive) | 99% (inactive) | 108% (inactive) | 100% (inactive) | 100% (inactive) | 95.3% (inactive) | 99% (inactive) | 108% (inactive) | 97% (inactive) | 84% (inactive) | 114% (inactive) | 99.4% (inactive) | 91.5% (inactive) | 117% (inactive) | 111% (inactive) | 99.8% (inactive) |  | 
CCOC(=O)N(O)c1ccc(/C=C/c2ccccc2)cc1 | 69.8% (inactive) and 72.3% (inactive) | 66.8% (inactive) and 53.7% (inactive) | 93.6% (inactive) and 96.4% (inactive) | 91.2% (inactive) and 74.5% (inactive) | 54.6% (inactive) and 58.1% (inactive) | 66.2% (inactive) and 57.1% (inactive) | 60.2% (inactive) and 58.5% (inactive) | 103% (inactive) and 108% (inactive) | 66.5% (inactive) and 53.1% (inactive) | 91.8% (inactive) | 66.3% (inactive) and 62.6% (inactive) | 56.2% (inactive) and 57.4% (inactive) | 4.6% (active) | 76.2% (inactive) and 70.3% (inactive) | 51.7% (inactive) and 81.4% (inactive) | -67.4% (active) and -83.1% (active) | 55.2% (inactive) and 63% (inactive) | 59.4% (inactive) and 60.9% (inactive) | 29.4% (inactive) and -29.2% (active) | 
Cc1oc2c(Cc3ccc(NC(=O)c4ccc(Cl)cc4)cc3)ncnc2c1C(=O)NO | 103% (inactive) | 89.6% (inactive) | 106% (inactive) | 105% (inactive) | 104% (inactive) | 86.1% (inactive) | 102% (inactive) | 107% (inactive) | 88.3% (inactive) | 102% (inactive) | 103% (inactive) | 85.4% (inactive) | 95.6% (inactive) | 106% (inactive) | 98.9% (inactive) | 85.2% (inactive) | 90.9% (inactive) | 82.5% (inactive) | 89.9% (inactive) | 
[2H]C([2H])([2H])Oc1cccc(/C=C/C(=O)/C=C(/C=C/c2cccc(OC([2H])([2H])[2H])c2OC([2H])([2H])[2H])OB(F)F)c1OC([2H])([2H])[2H] | 58.3% (inactive) | 86.3% (inactive) | 55.2% (inactive) | 89.1% (inactive) | 58.8% (inactive) | 98.6% (inactive) | 54.6% (inactive) | 88.5% (inactive) | 116% (inactive) | 93.6% (inactive) | 74% (inactive) | 51.5% (inactive) | 99.9% (inactive) | 51.5% (inactive) | 58.1% (inactive) | 117% (inactive) | 4.12% (active) | 15.6% (inactive) | 66.6% (inactive) | 
c1ccc(-c2cc(-c3cc(-c4ccccc4)on3)no2)cc1 | 17.5% (inactive) | 21.2% (inactive) | 123% (inactive) | 101% (inactive) | 73.8% (inactive) | 101% (inactive) | 69.2% (inactive) | 102% (inactive) | 20.5% (inactive) | 121% (inactive) | 92.9% (inactive) | 92.1% (inactive) | 104% (inactive) |  | 35.5% (inactive) | 97.6% (inactive) | 81.9% (inactive) | 63.7% (inactive) | 89.7% (inactive) | 
CC(Sc1ccccc1)C(=O)O (stereo not given) | 100% (inactive) | 99.3% (inactive) | 91.6% (inactive) | 94.5% (inactive) | 91.1% (inactive) | 106% (inactive) | 95.6% (inactive) |  | 116% (inactive) | 94.2% (inactive) | 103% (inactive) | 94.9% (inactive) | 102% (inactive) | 104% (inactive) | 76.5% (inactive) | 88.7% (inactive) | 93.9% (inactive) | 141% (inactive) |  | 103% (inactive)
COc1ccc(C(=O)c2ccc(OC)c(OC)c2OC)cc1 | 26.6% (inactive) and 27.2% (inactive) | 4.69% (active) and 12.7% (inactive) | -3.95% (active) | 43.6% (inactive) and 41.7% (inactive) | 31.3% (inactive) and 26.2% (inactive) | 18.8% (inactive) | 34.3% (inactive) and 39.8% (inactive) | 45.3% (inactive) and 50.3% (inactive) | 17.6% (inactive) and 57.5% (inactive) | 48.1% (inactive) and 39% (inactive) | 56.1% (inactive) and 43.4% (inactive) | 41.8% (inactive) and 24.1% (inactive) | 34.4% (inactive) and 54.2% (inactive) | 42.5% (inactive) and 53.8% (inactive) | 14.4% (inactive) and 21% (inactive) | 4.87% (active) and -9.47% (active) | 37.3% (inactive) | 41.5% (inactive) and 36.8% (inactive) | 40.8% (inactive) and 50.7% (inactive) | 
